Unmarked numbers belong to inactive results. Calls of active or inactive are those of the source. The call rests on the fitted dose curve; in most records, active means well fitted curve in the direction sought with a large enough effect in the repeat runs; inconclusive means weak or mixed curves; inactive means flat fitted curve, though single readings scatter.
Assay: qHTS assay to test for compound auto fluorescence at 535 nm (green) in HepG2 cells (AID 720675)
Conditions: green autofluorescence 485/535 nm, 1 h; series mostly up to 91.3 µM
On the % scale 0 is the no-effect control and ±100 the full control effect.

Row | SMILES | outcome | fluorescence, % of fluorescein control
1 | CCC1(CCC(C)C)C(=O)NC(=O)NC1=O | inactive | –
2 | C=CCN1C[C@H](C)N([C@H](c2ccc(C(=O)N(CC)CC)cc2)c2cccc(OC)c2)C[C@H]1C | inactive | –
3 | O=C(NC(=O)c1cc(F)c(F)cc1Cl)Nc1cc(F)ccc1N1CCC(C(=O)O)CC1 | inactive | –
4 | [Cl-].[Cl-].[Hg+2] | inactive | –
5 | CC(=O)OC(c1ccccc1)C(Cl)(Cl)Cl (stereo not drawn) | inactive | –
6 | Cc1ncc(C[n+]2csc(CCO)c2C)c(N)n1 | inactive | –
7 | CN1CC[C@]23c4c5ccc(O)c4O[C@H]2[C@@H](O)C=C[C@H]3[C@H]1C5 | inactive | –
8 | Nc1c(Br)cc(Br)c2c1C(=O)c1ccccc1C2=O | – | 0.0991% [at 18.6 µM]
9 | CCC(C)(C)O | inactive | –
10 | CC(C)(C)N(NC(=O)c1ccc(Cl)cc1)C(=O)c1ccccc1 | inactive | –
11 | O=[N+]([O-])c1cc(Cl)c(Cl)cc1Cl | inactive | –
12 | CN(C)c1ccc(N=O)cc1 | inactive | –
13 | CC1(C)[C@H](C(=O)O[C@H](C#N)c2cccc(Oc3ccccc3)c2)[C@@H]1C=C(Br)Br | inactive | –
14 | CC(=O)NNc1ccccc1 | inactive | –
15 | CCCN(CCOc1c(Cl)cc(Cl)cc1Cl)C(=O)n1ccnc1 | inactive | –
16 | Nc1ccccc1C(=O)OCCc1ccccc1 | inactive | –
17 | O=C(O)COc1cc(Cl)c(Cl)cc1Cl | inactive | –
18 | NP(N)(=O)NC(=O)c1ccc(F)cc1 | inactive | –
19 | CN1C(=O)CN=C(c2ccccc2)c2cc([N+](=O)[O-])ccc21 | inactive | –

Row | SMILES | outcome | fluorescence, % of fluorescein control
20 | O=S(=O)(c1ccccc1)c1ccccc1 | inactive | –
21 | CCNC(=O)NC(=O)/C(C#N)=N/OC | inactive | –
22 | O=C(O)CCCOc1ccc(Cl)cc1Cl | inactive | –
23 | C[Si](Cn1cncn1)(c1ccc(F)cc1)c1ccc(F)cc1 | inactive | –
24 | C[C@]12C=CC3=C4CCC(=O)C=C4CC[C@H]3[C@@H]1CC[C@@H]2O | inactive | –
25 | FC(Cl)(Cl)C(F)(Cl)Cl | inactive | –
26 | O=C(O)C(F)(F)C(F)(F)C(F)(F)C(F)(F)C(F)(F)C(F)(F)C(F)(F)C(F)(F)F | inactive | –
27 | CCC1(C2=NCCN2)Cc2ccccc2O1 (stereo not drawn) | inactive | –
28 | O=C(O)C(O)C(O)C(=O)O (stereo not drawn) | inactive | –
29 | Nc1ccc2c(c1)Cc1ccccc1-2 | inactive | –
30 | CC(Oc1cc(Cl)c(Cl)cc1Cl)C(=O)O (stereo not drawn) | inactive | –
31 | CN1C[C@H](C(=O)N[C@]2(C)O[C@@]3(O)[C@@H]4CCCN4C(=O)[C@H](Cc4ccccc4)N3C2=O)C=C2c3cccc4[nH]cc(c34)C[C@H]21 | inactive | –
32 | C=C(C)C(=O)OCCCCOC(=O)C(=C)C | inactive | –
33 | Cc1ccc(N)c(C)c1 | inactive | –
34 | COP(=O)(OC)OC(Br)C(Cl)(Cl)Br (stereo not drawn) | inactive | –
35 | CC[N+]1(CCOC(=O)C(O)(c2ccccc2)c2ccccc2)CCCCC1 | inactive | –
36 | O=CC=O | inactive | –
37 | C[CH2][Hg][S]c1ccccc1C(=O)O | inactive | –
38 | O=P(OCC(Br)CBr)(OCC(Br)CBr)OCC(Br)CBr (stereo not drawn) | inactive | –

From PubChem BioAssay (Tox21)
